In the supplement of paper PMC13380429:

Tested on: Vero E6 infected with SARS-CoV-2
Assay: inhibition of SARS-CoV-2 cytopathic effect; higher = more antiviral protection, active = above 15
Details: 48 h

Measured: inhibition of SARS-CoV-2 cytopathic effect

OC[C@H]1O[C@@H](n2cnc3c(NC4CCCC4)nc(Cl)nc32)[C@H](O)[C@@H]1O [2-chloro-N6-cyclopentyladenosine]
inactive: 1 nM -3.44% | 8.33 nM 0.41% | 100 nM 2.9% | 833.33 nM 2.35% | 10000 nM -0.77%

NC1CCN(c2nc3c(cc2F)c(=O)c(C(=O)O)cn3-c2ccc(F)cc2F)C1 (stereo not given) [tosufloxacin]
inactive: 1 nM -2.93% | 8.33 nM 0.34% | 100 nM -3.49% | 833.33 nM -3.32% | 10000 nM -0.08%

CCCC(C)C1(CC)C(=O)NC(=S)NC1=O (stereo not given) [thiopental]
inactive: 1 nM -0.77% | 8.33 nM 0.01% | 100 nM 0.2% | 833.33 nM 1.29% | 10000 nM 0.45%

CC(CC(C(N)=O)(c1ccccc1)c1ccccc1)N(C)C (stereo not given) [aminopentamide]
inactive: 1 nM -1.11% | 8.33 nM -1.56% | 100 nM -1.71% | 833.33 nM 0.24% | 10000 nM -0.57%

O=C(O)c1ccc(N2C(=O)/C(=C/c3ccc(-c4ccc([N+](=O)[O-])cc4)o3)C=C2c2ccccc2)cc1
inactive: 1 nM -2.98% | 8.33 nM -0.14% | 100 nM 1.72% | 833.33 nM -6.51% | 10000 nM -0.18%

N#Cc1cc(CN2CCC(Nc3ncnc4sc(Cl)cc34)CC2)ccc1F
inactive: 1 nM 6.81% | 8.33 nM 8.07% | 100 nM 7.98% | 833.33 nM 1.59% | 10000 nM 0.56%

COc1ccc(Cn2ccc3ccc(C(=O)NO)cc32)cc1
inactive: 1 nM 0.35% | 8.33 nM 0.42% | 100 nM 3.29% | 833.33 nM 1.7% | 10000 nM -2.47%

COC(=O)/C=C/c1cccc(N(Cc2ccc(-c3ccc(N(C)C)cc3)cc2)C(=O)C2CCCCC2)c1 [fexaramine]
inactive: 1 nM -0.19% | 8.33 nM 0.37% | 100 nM -0.24% | 833.33 nM 2.29% | 10000 nM 1.78%

Cc1occc(=O)c1[O-].Cc1occc(=O)c1[O-].[O]=[V+2] [bis(maltolato)oxovanadium(IV)]
inactive: 1 nM 1.28% | 8.33 nM 1.37% | 100 nM 0.44% | 833.33 nM -2.57% | 10000 nM -1.02%

C[C@@H](CN1CC(=O)NC(=O)C1)N1CC(=O)NC(=O)C1 [dexrazoxane]
inactive: 1 nM 1.89% | 8.33 nM 2.78% | 100 nM 2.19% | 833.33 nM 3.16% | 10000 nM -1.81%

Oc1cc(O)cc(O)c1 [phloroglucin]
inactive: 1 nM 3.42% | 8.33 nM 1.38% | 100 nM 2.28% | 833.33 nM 2.17% | 10000 nM -2.03%

Fc1ccc(C(OCCN2CCN(C/C=C/c3ccccc3)CC2)c2ccc(F)cc2)cc1
inactive: 1 nM 1.02% | 8.33 nM 1.01% | 100 nM 3.35% | 833.33 nM 1.4% | 10000 nM 0.32%

CC[C@@H](C)N(C)C(=O)c1cc2ccccc2c(-c2ccccc2Cl)n1
inactive: 1 nM -0.84% | 8.33 nM 0.72% | 100 nM -0.6% | 833.33 nM 2.81% | 10000 nM 2.78%

C=C(C)[C@@H]1CC=C(CO)CC1 [perillyl-alcohol]
inactive: 1 nM 2.64% | 8.33 nM -3.02% | 100 nM 2.99% | 833.33 nM 2.39% | 10000 nM -1.2%

CC(C)c1ccccc1S(=O)(=O)c1cc(N)c2ncccc2c1[N+](=O)[O-]
inactive: 1 nM 1.33% | 8.33 nM 1.24% | 100 nM 0.12% | 833.33 nM 5.82% | 10000 nM 9.31%

Oc1ccc(C(O)CNCCCCCCNCC(O)c2ccc(O)c(O)c2)cc1O (stereo not given) [hexoprenaline]
inactive: 1 nM -3.2% | 8.33 nM 0.65% | 100 nM 2.27% | 833.33 nM -1.49% | 10000 nM -2.87%

CCOC(=O)c1ccc(N(C)c2csc(-c3ccccc3)n2)cc1 [neuropathiazol]
inactive: 1 nM -0.18% | 8.33 nM 1.78% | 100 nM 0.85% | 833.33 nM 2.12% | 10000 nM 2.67%

Oc1nc(O)c2cn[nH]c2n1 [oxypurinol]
inactive: 1 nM -1.15% | 8.33 nM -1.53% | 100 nM -2.43% | 833.33 nM -2.52% | 10000 nM 1.11%

CC(C)(C)c1ccc(S(=O)(=O)NCc2ccc(C(=O)Nc3cccnc3)cc2)cc1
inactive: 1 nM 1.28% | 8.33 nM 0.01% | 100 nM -0.96% | 833.33 nM -2.95% | 10000 nM -10.9%
